# Several values for one entry are separate records, joined by “and”; a condition that tells them apart may be missing. Equal entries are not always repeated. Records with an inconclusive call do not appear. A structure can be active in one record and inactive in another. Activity calls are given as the source filed them. How the source made its calls, unless noted: active means hit-call score of the fitted dose curve at least 0.9, where 1 is the maximum; inconclusive means response in the unintended direction; inactive means score below 0.9.
# Key:
# [1] = read-out: Intercellular Adhesion Molecule 1 (ICAM1), ICAM1 (gene 3383); assay: BSK_3C_ICAM1: BioMAP Diversity Plus: 3C Assay for Intercellular Adhesion Molecule 1 (ICAM1) Biomarker Activity (AID 2283003; active means hit-call score of the fitted dose curve at least 0.9, where 1 is the maximum; inactive means score below 0.9); conditions: primary human endothelial cells (HUVEC); actives raise or lower the signal
# How it was run: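 ICAM-1 levels measured by ELISA after HUVEC cultures in the 3C system had been dosed for 24 h. Gain or loss of signal relative to DMSO was fitted in both directions.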
# [2] = biological target: human Retinoic Acid Receptor beta (RARb), RARB (gene 5915) (UniProt P10826); assay: ATG_RARb_TRANS: Attagene TRANS-FACTORIAL HepG2 Assay for human Retinoic Acid Receptor beta (AID 2283004)
# Chain of human Retinoic Acid Receptor beta (RARb), RARB (gene 5915) (P10826 whole entry, looked up, the tested form may be a part): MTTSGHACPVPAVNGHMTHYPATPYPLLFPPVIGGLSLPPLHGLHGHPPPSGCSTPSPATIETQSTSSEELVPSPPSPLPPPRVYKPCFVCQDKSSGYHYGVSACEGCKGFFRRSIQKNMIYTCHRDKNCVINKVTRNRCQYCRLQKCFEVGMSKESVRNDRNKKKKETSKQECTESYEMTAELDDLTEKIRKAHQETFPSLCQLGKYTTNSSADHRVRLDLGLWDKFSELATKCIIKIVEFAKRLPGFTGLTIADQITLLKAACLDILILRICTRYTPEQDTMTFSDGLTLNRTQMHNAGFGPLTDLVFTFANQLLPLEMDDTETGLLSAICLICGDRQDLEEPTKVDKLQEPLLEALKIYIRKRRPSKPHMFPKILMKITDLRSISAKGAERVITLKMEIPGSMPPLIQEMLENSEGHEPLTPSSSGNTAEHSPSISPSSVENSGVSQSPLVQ
# How it was run: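 Induction of reporter mRNA from a chimeric RARb-Gal4 construct was measured by RT-PCR, FAM labelling, HpaI digestion and capillary electrophoresis. Measurements followed 24 h compound treatment of transiently transfected human HepG2 liver cells, with DMSO as baseline.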
# [3] = biological target: Retinoic acid receptor alpha (Homo sapiens) (UniProt P10276); assay: ATG_RARa_TRANS: Attagene TRANS-FACTORIAL HepG2 Assay for human Retinoic Acid Receptor alpha (RARa) (AID 2283005)
# Chain of Retinoic acid receptor alpha (Homo sapiens) (P10276 whole entry, looked up, the tested form may be a part): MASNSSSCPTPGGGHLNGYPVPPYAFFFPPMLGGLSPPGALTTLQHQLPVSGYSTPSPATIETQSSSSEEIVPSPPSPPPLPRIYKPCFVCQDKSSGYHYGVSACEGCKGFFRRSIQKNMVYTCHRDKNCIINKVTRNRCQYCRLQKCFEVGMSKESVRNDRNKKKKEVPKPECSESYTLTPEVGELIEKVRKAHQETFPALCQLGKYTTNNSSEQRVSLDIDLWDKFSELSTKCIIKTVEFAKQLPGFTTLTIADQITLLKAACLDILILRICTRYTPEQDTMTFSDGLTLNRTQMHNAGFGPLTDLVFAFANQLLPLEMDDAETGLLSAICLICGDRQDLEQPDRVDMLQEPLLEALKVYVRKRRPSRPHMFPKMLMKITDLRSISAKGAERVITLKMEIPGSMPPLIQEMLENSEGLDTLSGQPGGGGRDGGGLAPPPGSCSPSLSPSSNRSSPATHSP
# How it was run: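 HepG2 transiently transfected with multiplex GAL4-UAS reporter units including a human RARa–GAL4 chimera; 24 h compound exposure. Reporter mRNA quantified by RT-PCR, 6-FAM labeling and capillary electrophoresis; gain of signal versus DMSO.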
# [4] = BSK_3C_Proliferation: Cell Proliferation Assessment in the BioMAP Diversity Plus: 3C Assay (AID 2283006; active means hit-call score of the fitted dose curve at least 0.9, where 1 is the maximum; inactive means score below 0.9;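 on AC50: potency may reflect either rise or fall in cell number versus DMSO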); conditions: primary human endothelial cells (HUVEC)
# How it was run: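 Read-out is total protein by SRB absorbance at 560 nm, taken as a proxy for relative cell number. Primary human umbilical vein endothelium cultured below confluence was dosed for 48 h, TCA-fixed and SRB-stained; curves were fitted bidirectionally versus DMSO.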
# [5] = biological target: Peroxisome proliferator-activated receptor gamma (Homo sapiens) (UniProt P37231); assay: ATG_PPARg_TRANS: Attagene TRANS-FACTORIAL HepG2 Assay for human Peroxisome Proliferator-activated Receptor-gamma (PPARg) (AID 2283007)
# Chain of Peroxisome proliferator-activated receptor gamma (Homo sapiens) (P37231 whole entry, looked up, the tested form may be a part): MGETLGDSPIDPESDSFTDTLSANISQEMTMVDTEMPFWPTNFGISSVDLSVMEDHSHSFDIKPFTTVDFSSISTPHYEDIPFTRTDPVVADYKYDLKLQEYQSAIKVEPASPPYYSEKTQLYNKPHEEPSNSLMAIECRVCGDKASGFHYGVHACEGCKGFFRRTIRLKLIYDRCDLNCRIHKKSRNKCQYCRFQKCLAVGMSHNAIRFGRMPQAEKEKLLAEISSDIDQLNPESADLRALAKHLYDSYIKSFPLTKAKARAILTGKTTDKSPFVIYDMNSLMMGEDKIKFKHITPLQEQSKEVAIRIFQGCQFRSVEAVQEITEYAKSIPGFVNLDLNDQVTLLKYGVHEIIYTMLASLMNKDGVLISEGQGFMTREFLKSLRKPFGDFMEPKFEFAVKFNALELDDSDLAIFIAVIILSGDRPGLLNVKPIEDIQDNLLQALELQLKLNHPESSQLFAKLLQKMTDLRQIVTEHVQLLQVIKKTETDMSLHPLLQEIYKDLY
# How it was run: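 HepG2 cells transiently transfected with multiplexed GAL4-UAS reporter units and exogenous chimeric NR-Gal4 proteins; reporter mRNA quantified after 24 h compound exposure by RT-PCR, fluorescent labelling, HpaI digestion and capillary electrophoresis; gain-of-signal fitted versus DMSO baseline.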
# [6] = biological target: Nuclear receptor subfamily 1 group I member 2 (Homo sapiens) (UniProt O75469); assay: ATG_PXR_TRANS: Attagene TRANS-FACTORIAL HepG2 Assay for human Pregnane X Receptor (PXR) (AID 2283008)
# Chain of Nuclear receptor subfamily 1 group I member 2 (Homo sapiens) (O75469 whole entry, looked up, the tested form may be a part): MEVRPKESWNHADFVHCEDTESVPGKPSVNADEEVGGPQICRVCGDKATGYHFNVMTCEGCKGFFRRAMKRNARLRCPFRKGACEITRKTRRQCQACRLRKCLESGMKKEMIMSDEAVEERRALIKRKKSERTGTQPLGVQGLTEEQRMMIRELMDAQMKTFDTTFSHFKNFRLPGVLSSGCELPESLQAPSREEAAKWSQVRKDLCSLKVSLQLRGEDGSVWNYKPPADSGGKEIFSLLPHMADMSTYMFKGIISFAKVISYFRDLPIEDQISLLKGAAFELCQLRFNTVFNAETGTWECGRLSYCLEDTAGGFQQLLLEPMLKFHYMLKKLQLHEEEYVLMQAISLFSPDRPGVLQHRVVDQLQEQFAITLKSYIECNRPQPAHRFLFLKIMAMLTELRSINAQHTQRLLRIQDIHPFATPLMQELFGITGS
# How it was run: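 Fluorescence intensity of FAM-labelled, HpaI-digested reporter amplicons, separated by capillary electrophoresis, quantifies induction. HepG2 cells with PXR-Gal4 trans-reporter system were exposed 24 h; DMSO defines baseline.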
# [7] = biological target: Retinoic acid receptor RXR-alpha (Homo sapiens) (UniProt P19793); assay: ATG_RXRa_TRANS: Attagene TRANS-FACTORIAL HepG2 Assay for human Retinoid X Receptor alpha (RXRa) (AID 2283012)
# Chain of Retinoic acid receptor RXR-alpha (Homo sapiens) (P19793 whole entry, looked up, the tested form may be a part): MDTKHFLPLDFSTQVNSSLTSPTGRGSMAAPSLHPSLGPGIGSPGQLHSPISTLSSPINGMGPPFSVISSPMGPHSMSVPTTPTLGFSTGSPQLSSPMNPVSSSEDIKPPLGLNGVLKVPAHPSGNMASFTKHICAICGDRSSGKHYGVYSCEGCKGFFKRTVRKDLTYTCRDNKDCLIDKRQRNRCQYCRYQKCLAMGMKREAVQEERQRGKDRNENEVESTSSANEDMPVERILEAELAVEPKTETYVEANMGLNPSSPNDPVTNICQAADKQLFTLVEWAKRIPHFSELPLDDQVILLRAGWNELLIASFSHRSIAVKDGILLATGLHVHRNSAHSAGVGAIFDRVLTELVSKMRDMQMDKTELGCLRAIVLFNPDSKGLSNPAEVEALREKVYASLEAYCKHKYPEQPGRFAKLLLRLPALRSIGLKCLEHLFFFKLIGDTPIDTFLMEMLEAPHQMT
# How it was run: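 Transient transfection of human HepG2 with multiple GAL4-UAS reporter constructs; 24 h compound exposure; total RNA isolated, reverse-transcribed, PCR-amplified, 6-FAM labelled, HpaI-cut, resolved by capillary electrophoresis. Positive-direction fit versus DMSO.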
# [8] = biological target: human Retinoid X Receptor beta (RXRb), RXRB (gene 6257) (UniProt P28702); assay: ATG_RXRb_TRANS: Attagene TRANS-FACTORIAL HepG2 Assay for human Retinoid X Receptor beta (RXRb) (AID 2283013)
# Chain of human Retinoid X Receptor beta (RXRb), RXRB (gene 6257) (P28702 whole entry, looked up, the tested form may be a part): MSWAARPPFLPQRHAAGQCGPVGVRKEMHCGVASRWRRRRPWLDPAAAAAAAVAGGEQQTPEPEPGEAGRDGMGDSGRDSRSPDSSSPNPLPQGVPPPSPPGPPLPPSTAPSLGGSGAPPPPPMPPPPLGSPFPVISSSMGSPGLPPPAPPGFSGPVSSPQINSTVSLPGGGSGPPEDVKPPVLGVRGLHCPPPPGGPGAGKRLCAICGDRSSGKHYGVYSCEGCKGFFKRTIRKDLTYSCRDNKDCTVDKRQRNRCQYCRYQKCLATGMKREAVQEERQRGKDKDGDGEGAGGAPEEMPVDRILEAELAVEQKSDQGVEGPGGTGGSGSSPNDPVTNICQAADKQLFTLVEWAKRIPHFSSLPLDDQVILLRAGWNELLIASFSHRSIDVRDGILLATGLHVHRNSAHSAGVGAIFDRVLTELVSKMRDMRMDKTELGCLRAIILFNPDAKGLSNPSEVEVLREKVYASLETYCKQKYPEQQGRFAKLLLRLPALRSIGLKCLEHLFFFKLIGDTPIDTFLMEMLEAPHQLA
# How it was run: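 Transfect HepG2 with GAL4-UAS multi-reporter constructs (chimeric NR-Gal4, TRANS format); dose compound 24 h; isolate RNA, RT-PCR, FAM primer extension, HpaI digest; quantify by capillary electrophoresis; positive direction vs DMSO.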
# [9] = biological target: human RAR-related Orphan Receptor gamma (RORg), RORC (gene 6097) (UniProt P51449); assay: ATG_RORg_TRANS: Attagene TRANS-FACTORIAL HepG2 Assay for human RAR-related Orphan Receptor gamma (RORg) (AID 2283011)
# Chain of human RAR-related Orphan Receptor gamma (RORg), RORC (gene 6097) (P51449 whole entry, looked up, the tested form may be a part): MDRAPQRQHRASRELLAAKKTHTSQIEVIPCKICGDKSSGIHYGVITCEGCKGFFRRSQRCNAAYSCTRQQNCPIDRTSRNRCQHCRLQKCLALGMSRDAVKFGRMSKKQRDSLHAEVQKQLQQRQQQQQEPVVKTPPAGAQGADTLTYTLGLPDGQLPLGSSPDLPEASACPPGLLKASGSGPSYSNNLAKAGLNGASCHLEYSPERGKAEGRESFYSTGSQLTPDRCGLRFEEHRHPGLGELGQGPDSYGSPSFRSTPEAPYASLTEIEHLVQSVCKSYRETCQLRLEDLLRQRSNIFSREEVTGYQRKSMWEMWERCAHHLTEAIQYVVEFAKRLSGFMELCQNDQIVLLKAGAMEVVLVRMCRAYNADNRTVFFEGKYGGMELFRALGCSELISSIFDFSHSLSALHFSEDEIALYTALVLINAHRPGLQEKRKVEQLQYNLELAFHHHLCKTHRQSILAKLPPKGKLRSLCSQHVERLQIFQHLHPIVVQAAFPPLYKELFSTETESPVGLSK
# How it was run: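 Reporter transcripts from a transfected RORg-GAL4 chimera in HepG2 cells were quantified 24 h after dosing by RT-PCR, 6-FAM labelling, HpaI digestion and capillary electrophoresis; increases over DMSO baseline were fitted.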
# [10] = biological target: human RAR-related Orphan Receptor beta (RORb), RORB (gene 6096) (UniProt Q92753); assay: ATG_RORb_TRANS: Attagene TRANS-FACTORIAL HepG2 Assay for human RAR-related Orphan Receptor beta (RORb) (AID 2283010)
# Chain of human RAR-related Orphan Receptor beta (RORb), RORB (gene 6096) (Q92753 whole entry, looked up, the tested form may be a part): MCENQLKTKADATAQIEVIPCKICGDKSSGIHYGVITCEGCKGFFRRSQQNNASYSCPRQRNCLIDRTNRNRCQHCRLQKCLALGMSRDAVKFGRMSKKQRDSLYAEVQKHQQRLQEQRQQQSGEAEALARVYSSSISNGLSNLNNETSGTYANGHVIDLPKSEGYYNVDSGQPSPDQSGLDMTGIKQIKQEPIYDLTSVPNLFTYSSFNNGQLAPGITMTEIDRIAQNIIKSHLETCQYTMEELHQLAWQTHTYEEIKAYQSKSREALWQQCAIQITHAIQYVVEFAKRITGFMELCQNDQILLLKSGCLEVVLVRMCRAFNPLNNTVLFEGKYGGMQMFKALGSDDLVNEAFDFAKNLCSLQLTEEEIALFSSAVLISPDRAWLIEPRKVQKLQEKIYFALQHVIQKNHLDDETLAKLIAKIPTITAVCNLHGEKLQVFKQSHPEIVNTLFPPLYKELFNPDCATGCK
# How it was run: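 Readout is reporter-gene mRNA induction, detected as fluorescence after RT-PCR and capillary electrophoresis, fitted for gain of signal against DMSO controls. Transiently transfected HepG2 liver cells carrying GAL4-UAS reporter constructs were treated for 24 hours.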
smiles,measurement,setting,value
O=P(OCCCl)(OCCCl)OCCCl,outcome,[1],inactive
same,outcome,[2],inactive
same,outcome,[3],inactive
same,outcome,[4],inactive
same,outcome,[5],inactive
same,outcome,[6],inactive
C1=Cc2cccc3cccc1c23,outcome,[1],inactive
same,outcome,[3],inactive
same,outcome,[4],inactive
same,outcome,[5],inactive
same,outcome,[6],inactive
same,outcome,[7],inactive
same,outcome,[8],inactive
Nc1ccc(N=Nc2ccccc2)cc1,outcome,[1],inactive
same,outcome,[2],inactive
same,outcome,[3],inactive
same,AC50,[4],12.2 µM (active)
same,AC50,[5],100 µM (active)
same,outcome,[6],inactive
same,outcome,[9],inactive
same,outcome,[7],inactive
CCOc1cccc(C2(N3CCN(c4ccccc4)CC3)CCC(C)CC2)c1 (configuration not stated),outcome,[1],inactive
same,outcome,[2],inactive
same,outcome,[4],inactive
same,outcome,[5],inactive
same,outcome,[9],inactive
same,outcome,[8],inactive
OCCCl,outcome,[1],inactive
same,outcome,[3],inactive
same,outcome,[4],inactive
same,outcome,[6],inactive
same,outcome,[10],inactive
same,outcome,[9],inactive
same,outcome,[8],inactive
Nc1ccc(Cl)cc1N,outcome,[1],inactive
same,outcome,[2],inactive
same,outcome,[3],inactive
same,outcome,[4],inactive
same,outcome,[5],inactive
same,outcome,[6],inactive
same,outcome,[7],inactive
same,AC50,[8],27.8 µM (active)
N#CC(Br)(Br)C(N)=O,outcome,[1],inactive
same,outcome,[2],inactive
same,outcome,[3],inactive
same,outcome,[4],inactive
same,outcome,[6],inactive
same,outcome,[10],inactive
same,outcome,[9],inactive
same,AC50,[8],10 µM (active)
CC(O)CCO (configuration not stated),outcome,[1],inactive
same,outcome,[2],inactive
same,outcome,[3],inactive
same,outcome,[4],inactive
same,AC50,[6],24.1 µM (active)
same,outcome,[9],inactive
same,AC50,[8],6.17 µM (active)
CCCCC(CC)COC(=O)c1ccc(C(=O)OCC(CC)CCCC)c(C(=O)OCC(CC)CCCC)c1 (configuration not stated),outcome,[1],inactive
same,outcome,[2],inactive
same,outcome,[4],inactive
same,outcome,[6],inactive
same,outcome,[10],inactive
same,outcome,[7],inactive
OCCOCCO,outcome,[1],inactive
same,outcome,[2],inactive
same,outcome,[4],inactive
same,outcome,[9],inactive
same,outcome,[7],inactive
same,outcome,[8],inactive
CC(C)N(Cc1ccccc1)C(=O)C(C)(C)C,outcome,[1],inactive
same,outcome,[2],inactive
same,outcome,[4],inactive
same,AC50,[6],0.556 µM (active)
same,outcome,[9],inactive
same,outcome,[8],inactive
Cc1cccc(N)c1N,outcome,[1],inactive
same,outcome,[2],inactive
same,outcome,[3],inactive
same,outcome,[4],inactive
same,outcome,[5],inactive
same,outcome,[6],inactive
same,outcome,[7],inactive
same,AC50,[8],46.1 µM (active)
O=C1CCCO1,outcome,[1],inactive
same,outcome,[2],inactive
same,outcome,[4],inactive
same,outcome,[5],inactive
same,outcome,[9],inactive
same,outcome,[7],inactive
CC(C)(C)OOC(C)(C)CCC(C)(C)OOC(C)(C)C,outcome,[1],inactive
same,AC50,[2],24.7 µM (active)
same,outcome,[4],inactive
same,outcome,[6],inactive
same,outcome,[7],inactive
same,AC50,[8],16.4 µM (active)
Cc1ccc(N=C=O)cc1N=C=O,outcome,[1],inactive
same,outcome,[2],inactive
same,outcome,[3],inactive
same,AC50,[4],13.9 µM (active)
same,outcome,[9],inactive
O=[N+]([O-])C(Br)(CO)CO,AC50,[1],33.4 µM (active)
same,outcome,[2],inactive
same,AC50,[4],5.94 µM (active)
same,outcome,[5],inactive
same,outcome,[10],inactive
same,outcome,[9],inactive
same,outcome,[7],inactive
same,outcome,[8],inactive
CCCCCCCCOC(=O)c1ccc(C(=O)OCCCCCCCC)c(C(=O)OCCCCCCCC)c1,outcome,[1],inactive
same,outcome,[2],inactive
same,outcome,[3],inactive
same,outcome,[4],inactive
same,outcome,[5],inactive
same,outcome,[7],inactive
same,AC50,[8],65.4 µM (active)
CS(=O)(=O)NC(=O)c1cc(Oc2ccc(C(F)(F)F)cc2Cl)ccc1[N+](=O)[O-],outcome,[1],inactive
same,outcome,[2],inactive
same,outcome,[3],inactive
same,outcome,[4],inactive
same,AC50,[5],30.3 µM (active)
same,AC50,[6],7.65 µM (active)
same,outcome,[9],inactive
same,outcome,[7],inactive
same,outcome,[8],inactive
[As]#[In],outcome,[1],inactive
same,outcome,[2],inactive
same,outcome,[3],inactive
same,outcome,[4],inactive
same,outcome,[10],inactive
same,outcome,[9],inactive
same,outcome,[7],inactive
same,outcome,[8],inactive
c1ccc2c(c1)-c1cccc3cccc-2c13,outcome,[1],inactive
same,outcome,[2],inactive
same,outcome,[3],inactive
same,outcome,[4],inactive
same,outcome,[5],inactive
same,outcome,[6],inactive
same,outcome,[10],inactive
same,outcome,[7],inactive
same,AC50,[8],31.2 µM (active)
Nc1ccc(Cc2ccc(N)cc2)cc1,outcome,[1],inactive
same,outcome,[2],inactive
same,outcome,[4],inactive
same,outcome,[5],inactive
same,outcome,[9],inactive
same,outcome,[7],inactive
CCNS(=O)(=O)C(F)(F)C(F)(F)C(F)(F)C(F)(F)C(F)(F)C(F)(F)C(F)(F)C(F)(F)F,outcome,[1],inactive
same,outcome,[2],inactive
same,outcome,[3],inactive
same,AC50,[4],19.3 µM (active) and 46 µM (active) and 43.2 µM (active)
same,AC50,[5],96.5 µM (active) and 120 µM (active) and 51.2 µM (active)
same,AC50,[6],12.7 µM (active) and 9.73 µM (active)
same,outcome,[6],inactive
same,outcome,[10],inactive
same,outcome,[9],inactive
same,outcome,[7],inactive
same,outcome,[8],inactive
CCOC(=O)[C@]1(c2ccccc2)Oc2ccccc2[C@@H]1N,outcome,[1],inactive
same,outcome,[2],inactive
same,outcome,[3],inactive
same,AC50,[4],30.9 µM (active)
same,outcome,[5],inactive
same,AC50,[6],11 µM (active)
same,outcome,[9],inactive
Oc1ccc2ccc3cccc4ccc1c2c34,AC50,[1],31.8 µM (active)
same,outcome,[2],inactive
same,AC50,[4],24.6 µM (active)
same,AC50,[6],33.4 µM (active)
same,outcome,[9],inactive
same,outcome,[7],inactive
same,AC50,[8],43.3 µM (active)
COC(=O)Nc1nc2ccccc2[nH]1,outcome,[1],inactive
same,outcome,[3],inactive
same,AC50,[4],9.95 µM (active)
same,outcome,[5],inactive
same,outcome,[6],inactive
same,outcome,[10],inactive
same,outcome,[8],inactive
Clc1ccc(Cl)c(Cl)c1,outcome,[1],inactive
same,outcome,[3],inactive
same,outcome,[4],inactive
same,outcome,[5],inactive
same,outcome,[9],inactive
Nc1ccc(Oc2ccc(N)cc2)cc1,outcome,[1],inactive
same,outcome,[3],inactive
same,outcome,[4],inactive
same,outcome,[5],inactive
same,outcome,[9],inactive
same,outcome,[7],inactive
N#CC(Br)Br,outcome,[1],inactive
same,outcome,[4],inactive
same,outcome,[5],inactive
same,outcome,[6],inactive
same,outcome,[7],inactive
same,outcome,[8],inactive
[Cl-].[Cl-].[Hg+2],outcome,[1],inactive
same,AC50,[4],32.6 µM (active)
same,outcome,[5],inactive
same,outcome,[6],inactive
same,outcome,[10],inactive
same,outcome,[9],inactive
same,outcome,[7],inactive
same,outcome,[8],inactive
O=[N+]([O-])c1ccc(Oc2ccc(Cl)cc2Cl)cc1,outcome,[1],inactive
same,AC50,[4],32.4 µM (active)
same,AC50,[5],14.3 µM (active)
same,AC50,[6],9.58 µM (active)
same,outcome,[7],inactive
same,outcome,[8],inactive
CNC(=O)Oc1cccc2c1OC(C)(C)C2,outcome,[1],inactive
same,outcome,[4],inactive
same,outcome,[5],inactive
same,outcome,[6],inactive
same,outcome,[10],inactive
same,outcome,[7],inactive
same,AC50,[8],58.7 µM (active)
CC(C)(O)c1cnn2c(-c3ccc(F)c(-c4c(F)cccc4C#N)c3)cnc2n1,outcome,[1],inactive
same,AC50,[4],33.8 µM (active)
same,outcome,[5],inactive
same,AC50,[6],0.0774 µM (active)
same,outcome,[7],inactive
ClC1=C(Cl)C2(Cl)C3C(Cl)C=CC3C1(Cl)C2(Cl)Cl (configuration not stated),AC50,[1],30.2 µM (active)
same,AC50,[4],7.84 µM (active)
same,outcome,[5],inactive
same,outcome,[6],inactive
same,outcome,[7],inactive
same,outcome,[8],inactive
Oc1ccccc1Cl,outcome,[1],inactive
same,outcome,[4],inactive
same,outcome,[5],inactive
same,outcome,[6],inactive
same,outcome,[7],inactive
same,outcome,[8],inactive
ClC1=C(Cl)[C@]2(Cl)[C@H]3[C@H]([C@@H]4C=C[C@H]3C4)[C@@]1(Cl)C2(Cl)Cl,AC50,[1],35 µM (active)
same,AC50,[4],12.2 µM (active)
same,outcome,[5],inactive
same,AC50,[6],9.08 µM (active)
same,outcome,[10],inactive
same,outcome,[9],inactive
same,outcome,[7],inactive
same,AC50,[8],10.4 µM (active)

# — PubChem BioAssay (EPA / NIEHS)
